In PubChem BioAssay (NCATS) one finds activation and Potency data, which are given here for 26 compounds.

Records with an inconclusive call do not appear. A number with no mark means an inactive call. Calls of active or inactive are those of the source. Calls follow the shape of the dose curve; as a rule, active = well fitted curve in the direction sought with a large enough effect; inconclusive = small, poorly fitted or top-dose-only effect, or another doubt; inactive = no such curve, though single readings can be large; an effect the other way counts as inactive or inconclusive.

For experiment [1], the target named is Cellular tumor antigen p53 (Homo sapiens) (UniProt P04637). Nature of the experiment: Primary qHTS for small molecule compounds that upregulate eGFP-tagged delta133p53alpha (in N-terminal) cells. (AID 2060322). Also: nearly all actives have a fitted effect of over 75% in size. Also: potency is read from the fitted curve at half-maximal effect.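 As to activation: cells pre-induced with doxycycline then dosed without doxycycline; series mostly up to about 56 µM; 0% = DMSO vehicle and 100% = reference activator.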 Particulars: NCI-H358 eGFP-delta133p53alpha fluorescence, 24 h; activation: stronger effect = higher value. In a few lines: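 NCI-H358 cells pre-induced 24 h with 10 ng/ml doxycycline for eGFP-delta133p53alpha, plated dox-free and exposed 24 h at 37C to titrated compounds. Fixed, Hoechst-stained; gated GFP peak intensity by laser scanning cytometry, normalized to DMSO (0%) and 57.5 uM 5-azacytidine (100%).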

Experiment [2] has as its target Aldehyde dehydrogenase, mitochondrial (Homo sapiens) (UniProt P05091). Nature of the experiment: qHTS for Inhibitors of the Aldehyde Dehydrogenase Family (ALDH2) Primary screen (AID 2061308).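 Also: plate controls were vehicle for no effect and reference inhibitor for full effect; nearly all actives have a fitted effect of over 55% in size.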
For experiment [3], the target named is Retinaldehyde dehydrogenase 3 (Homo sapiens) (UniProt P47895). Nature of the experiment: qHTS for Inhibitors of the Aldehyde Dehydrogenase Family (ALDH1A3) Primary screen (AID 2061315).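 Also: plate controls were DMSO vehicle for no effect and reference inhibitor for full effect.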

Chain of Cellular tumor antigen p53 (Homo sapiens) (P04637 whole entry, looked up): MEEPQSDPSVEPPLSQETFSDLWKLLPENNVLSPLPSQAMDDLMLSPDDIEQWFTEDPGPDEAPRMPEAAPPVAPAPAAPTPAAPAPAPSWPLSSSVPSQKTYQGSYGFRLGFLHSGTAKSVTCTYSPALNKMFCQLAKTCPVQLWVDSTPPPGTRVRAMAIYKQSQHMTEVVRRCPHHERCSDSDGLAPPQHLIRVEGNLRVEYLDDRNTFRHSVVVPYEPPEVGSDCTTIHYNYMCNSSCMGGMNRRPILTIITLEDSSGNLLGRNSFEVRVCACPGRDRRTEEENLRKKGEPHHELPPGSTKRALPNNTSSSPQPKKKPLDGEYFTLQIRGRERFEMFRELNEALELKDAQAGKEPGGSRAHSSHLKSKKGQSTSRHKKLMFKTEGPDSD

Turning to `CC(C#N)C(C)O[C@@H]1O[C@H](CO)[C@@H](O)[C@H](O)[C@H]1O` (stereo partly drawn), the activation in experiment [1] was 24.1%. For the same compound, the Potency result in experiment [2] and in experiment [3] was “inactive” throughout.
Take `CC1(C)CC[C@]2(C(=O)O[C@@H]3O[C@H](CO)[C@@H](O)[C@H](O)[C@H]3O)CC[C@]3(C)C(=CCC4[C@@]5(C)CC[C@H](O[C@@H]6O[C@H](C(=O)O)[C@H](O)[C@H](O)[C@H]6O)C(C)(C)C5CC[C@]43C)[C@@H]2C1` (stereo partly drawn): the activation in experiment [1] is -2.68%. Further, the Potency entry in experiment [2] and in experiment [3] was “inactive” in each case.
For `COc1cc(C/C(=C/NC(C)=O)N(CC(=O)Cc2ccccc2)C(C)=O)cc2c1OCO2`, the activation in experiment [1] is -26%. The Potency result in experiment [2] and in experiment [3] was “inactive” in each case.
As for `O=C(O)CC1(O)C(=O)Nc2ccccc21` (stereo not drawn), the activation in experiment [1] is 1.79%. Moreover, the Potency entry in experiment [2] and in experiment [3] was “inactive” throughout.
As to `O=C(Cc1ccc(-c2ccccc2)cc1)NC1CCC1`, the activation in experiment [1] was -1%. In addition, the Potency result in experiment [2] and in experiment [3] was “inactive” in each case.
In the case of `COc1cccc(-c2cn(-c3ccc(CCN4CCC(O)CC4)cc3)c3ncnc(N)c23)c1`, the Potency in experiment [1] was 6.01 µM (active). Further, the Potency result in experiment [2] and in experiment [3] was “inactive” in each case.
In the case of `O=C(CCC1CCN(Cc2ccccc2)CC1)c1ccc2c(c1)NCCCC2`, the activation in experiment [1] was 6.33%. For the same compound, the Potency entry in experiment [2] and in experiment [3] was “inactive” in each case.
Regarding `Cc1nc2c(C(F)(F)F)cccc2nc1-c1ccc(-c2cccc(S(C)(=O)=O)c2)cc1`, the activation in experiment [1] was -2.68%. In addition, the Potency entry in experiment [2] and in experiment [3] was “inactive” each time.
As to `CC1=C2C(=O)C=C(CO[C@@H]3O[C@H](CO)[C@@H](O)[C@H](O)[C@H]3O)[C@@H]2[C@H]2OC(=O)[C@H](C)[C@@H]2CC1`, the activation in experiment [1] was -19.6%. For the same compound, the Potency result in experiment [2] and in experiment [3] was “inactive” in each case.
For the compound `CCOC(=O)c1c(C)nn(-c2cccc([N+](=O)[O-])c2)c1C`, the activation in experiment [1] was -9.67%. Also, the Potency entry in experiment [2] and in experiment [3] was “inactive” throughout.
With `COC(=O)C[C@@H]1C(C(=O)O)=CO[C@@H](O[C@@H]2O[C@H](CO)[C@@H](O)[C@H](O)[C@H]2O)/C1=C\COC(=O)/C=C/c1ccc(O)c(OC)c1`, the activation in experiment [1] was 6.87%. The Potency entry in experiment [2] and in experiment [3] was “inactive” in each case.
For `COc1cc(C#N)ccc1S(=O)(=O)Nc1ccc2c(c1)cc(C)c(=O)n2C`, the activation in experiment [1] is -7%. Also, the Potency entry in experiment [2] and in experiment [3] was “inactive” throughout.
For the compound `C/C=C(\C)C(=O)OC[C@H]1O[C@H](O[C@H]2O[C@H](CO)[C@@H](O)[C@H](O)[C@H]2O[C@@H]2O[C@H](CO)[C@@H](O)[C@H](O)[C@H]2O)[C@H](O[C@@H]2O[C@H](CO)[C@@H](O)[C@H](O)[C@H]2O)[C@@H](O)[C@@H]1O`, the activation in experiment [1] was -3.82%. In addition, the Potency result in experiment [2] and in experiment [3] was “inactive” in each case.
Take `C=C1/C(=C/C=C2\CCC[C@]3(C)[C@@H]([C@H](C)CC[C@@H](O)C(C)(C)O)CC[C@@H]23)C[C@@H](O)C[C@@H]1O`: the activation in experiment [1] was 10.3%. Also, the Potency result in experiment [2] and in experiment [3] was “inactive” in each case.
With `COC(=O)C(CC1(O)c2ccccc2N2C(=O)C(CC(C)C)NC21)n1cnc2ccccc2c1=O` (stereo not drawn), the activation in experiment [1] was -1.53%. The Potency entry in experiment [2] and in experiment [3] was “inactive” throughout.
Consider `CCC(C)C(=O)O[C@H]1[C@H](O)[C@@]2(COC(C)=O)C(CC1(C)C)C1=CCC3[C@@]4(C)CC[C@H](O[C@@H]5O[C@H](C(=O)O)[C@@H](O)[C@H](O)[C@H]5O)[C@@](C)(CO)C4CC[C@@]3(C)[C@]1(C)C[C@@H]2O` (stereo partly drawn), for which the activation in experiment [1] is -0.893%. The Potency entry in experiment [2] and in experiment [3] was “inactive” in each case.
With `CC(C)NC[C@H](O)COc1ccc(CCOCC2CC2)cc1`, the activation in experiment [1] was 1.67%. Besides, the Potency entry in experiment [2] and in experiment [3] was “inactive” each time.
Take `C=C1C(=O)O[C@@H]2[C@H]1CCC(C)=C1CCC(=O)O[C@]12C`: the Potency in experiment [1] was 12 µM (active). Besides, the Potency entry in experiment [2] and in experiment [3] was “inactive” throughout.
With `O=C(/C=C/c1ccc(O)cc1)OC[C@H]1O[C@H](O[C@@]2(CO)O[C@@H](CO)[C@H](O)[C@H]2O)[C@H](O)[C@@H](O)[C@@H]1O`, the activation in experiment [1] is 6.25%. Further, the Potency entry in experiment [2] and in experiment [3] was “inactive” in each case.
For the compound `O=C(O)C[C@H]1CCC(=O)[C@@H]1C/C=C\CCOC1OC(CO)C(O)C(O)C1O` (stereo partly drawn), in experiment [1], the activation is -3.82%. Also, the Potency entry in experiment [2] and in experiment [3] was “inactive” throughout.
Regarding `Cc1ccc(S(=O)(=O)n2ccc(-c3c(-c4ccc(Cl)cc4)noc3C)n2)cc1`, the activation in experiment [1] was -18.8%. For the same compound, the Potency entry in experiment [2] and in experiment [3] was “inactive” each time.
`C/C1=C\CC[C@H](C)CCO[C@@H]2O[C@H](CO[C@@H]3OC[C@](O)(COC1=O)[C@H]3O)[C@@H](O)[C@H](O)[C@H]2O`: in experiment [1], the activation was 18.8%. Further, the Potency result in experiment [2] and in experiment [3] was “inactive” each time.
Turning to `C/C=C(/C)C(=O)OC1C2OC2C2(CO2)C2C3OC(=O)C(C)C3CCC12C` (stereo not drawn), the activation in experiment [1] was 18.3%. Moreover, the Potency entry in experiment [2] and in experiment [3] was “inactive” in each case.
Turning to `COc1ccc(C2=CC(=O)OC2Cc2ccc(O)cc2)c(O)c1` (stereo not drawn), in experiment [1], the activation is -20.6%. The Potency entry in experiment [2] and in experiment [3] was “inactive” throughout.
In the case of `CC(=O)OC1[C@H]2[C@@H](C[C@@H](C)[C@@H]3C=CC(=O)[C@@]13C)OC(=O)[C@@H]2C` (stereo partly drawn), the Potency in experiment [1] was 21.3 µM (active). In addition, the Potency entry in experiment [2] and in experiment [3] was “inactive” throughout.
With `Cc1ccc(C(=O)N2CCN(c3ccc([N+](=O)[O-])cc3)CC2)cc1Cl`, the activation in experiment [1] was 1.91%. In addition, the Potency entry in experiment [2] and in experiment [3] was “inactive” each time.
